{"source": "PubChem BioAssay AID504652", "about": "(National Center for Advancing Translational Sciences (NCATS), 2011)", "note": "The whole screen tested about 360,000 compounds, of which about 11,000 (3.1%) were called active. Many of the other results were omitted from the sample, so actives are more common in it than they were. Unmarked numbers belong to inactive results. Cut-off read from the data, not from the text of the source: active = activity change below about -30%; inactive = the rest. % is set by controls: 0 for no effect and ±100 for the full control effect."}
{"target": "D(1A) dopamine receptor (Homo sapiens) (UniProt P21728)", "sequence (P21728 whole entry, looked up)": "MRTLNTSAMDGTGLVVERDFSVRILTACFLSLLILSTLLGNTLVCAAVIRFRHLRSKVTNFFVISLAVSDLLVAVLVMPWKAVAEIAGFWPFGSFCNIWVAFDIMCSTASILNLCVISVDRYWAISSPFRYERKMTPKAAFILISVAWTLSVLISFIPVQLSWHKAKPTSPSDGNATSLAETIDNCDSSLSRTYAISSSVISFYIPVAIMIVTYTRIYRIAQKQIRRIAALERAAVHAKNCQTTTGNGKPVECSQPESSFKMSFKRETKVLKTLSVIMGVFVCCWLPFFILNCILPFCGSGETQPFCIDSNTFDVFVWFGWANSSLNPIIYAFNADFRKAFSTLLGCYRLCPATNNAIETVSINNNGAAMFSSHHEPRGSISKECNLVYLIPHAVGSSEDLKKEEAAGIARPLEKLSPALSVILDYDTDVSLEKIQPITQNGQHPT", "test": "Antagonist of Human D 1 Dopamine Receptor: qHTS", "settings": "HEK293 TREx D1 cells, calcium flux, dopamine EC80; at 10 µM; active compounds read low", "procedure,_shortened": "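Using tetracycline-induced force-coupled D1 Hek293 cells and a calcium dye, signals were followed for 180 s after compound, then for 180 s after EC80 dopamine, to detect inhibitors.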"}
{"smiles": "CCOc1ccc(CCNC(=O)c2cc3c(=O)n(C)c4ccccc4c3n2C)cc1", "activity change, negative = inhibition": "-46.8% (active)"}
{"smiles": "Cc1ccc(C)c(N2C(=O)N(Cc3c(F)cccc3Cl)c3ccccc3S2(=O)=O)c1", "activity change, negative = inhibition": "-19.3%"}
{"smiles": "COc1cccc(C(=O)NCCS(=O)(=O)NCC2CCCO2)c1", "note": "(configuration not stated)", "activity change, negative = inhibition": "28.7%"}
{"smiles": "O=S(=O)(c1ccc(Br)cc1)N1CCC(c2nc3ccccc3[nH]2)CC1", "activity change, negative = inhibition": "-31.8% (active)"}
{"smiles": "Cc1ccc2c(c1)c1c(c(=O)n(-c3ccccc3)c(=O)n1CC(=O)c1ccc(Cl)cc1)n2C", "activity change, negative = inhibition": "-16%"}
{"smiles": "COc1ccc(S(=O)(=O)N2CCN(c3ccc(F)cc3)CC2)cc1-c1noc(C)n1", "activity change, negative = inhibition": "-9.63%"}
{"smiles": "COc1cc(/C=C2\\CCCc3c2nc2ccccc2c3C(=O)O)cc(Cl)c1O", "activity change, negative = inhibition": "-14.9%"}
{"smiles": "O=c1[nH]cnc2c1c(-c1ccccc1)cn2-c1ccc(F)cc1", "activity change, negative = inhibition": "-39.4% (active)"}
{"smiles": "Cc1cccc(NC(=O)c2ccc3nc(C(C)C)oc3c2)c1C", "activity change, negative = inhibition": "9.09%"}
{"smiles": "CCCOc1ccc(C2c3c(-c4ccccc4O)n[nH]c3C(=O)N2Cc2cccnc2)cc1", "note": "(configuration not stated)", "activity change, negative = inhibition": "27.7%"}
{"smiles": "O=C(Cn1c(-c2ccc(Cl)cc2)noc1=O)N1CCN(c2ccccc2F)CC1", "activity change, negative = inhibition": "-13.7%"}
{"smiles": "COc1ccc(O)c(C(=O)c2cnc3onc(C(C)C)c3c2)c1", "activity change, negative = inhibition": "-33.3% (active)"}
{"smiles": "Cc1ccc(CSc2nc3[nH]ncc3c(=O)[nH]2)cc1", "activity change, negative = inhibition": "-7.82%"}
{"smiles": "Cc1cccc(-c2nc(SCC(=O)Nc3cc(C)on3)c3c(=O)n(C)c(=O)n(C)c3n2)c1", "activity change, negative = inhibition": "-1.46%"}
{"smiles": "COc1ccc(NC(=O)CSc2nnc(C3CC3)n2C)cc1S(=O)(=O)N1CCCCC1", "activity change, negative = inhibition": "5.62%"}
{"smiles": "CC(Nc1ccc(-c2nc(-c3ccco3)no2)cc1[N+](=O)[O-])c1ccccc1", "note": "(configuration not stated)", "activity change, negative = inhibition": "-5.4%"}
{"smiles": "CCOc1ccc(OCC)c(NC(=O)c2c(C)nn(-c3ccccc3)c2-n2cccc2)c1", "activity change, negative = inhibition": "7.71%"}
{"smiles": "O=C(Nc1ccncc1)Nc1ccc(F)cc1", "activity change, negative = inhibition": "9%"}
{"smiles": "O=C(NCc1ccco1)c1cccn2c(=O)c3c4c(sc3nc12)CCCC4", "activity change, negative = inhibition": "-112% (active)"}
{"smiles": "CCOC(=O)CSc1nnc(CNC(=O)c2cccs2)n1-c1ccccc1", "activity change, negative = inhibition": "-4.34%"}
{"smiles": "O=[N+]([O-])c1ccc2[nH]c3c(c2c1)CCCC3O", "note": "(configuration not stated)", "activity change, negative = inhibition": "-30.8% (active)"}
{"smiles": "CCc1ccccc1OCCSc1nc(-c2cccs2)nc2cc(=O)[nH]n12", "activity change, negative = inhibition": "-43.9% (active)"}
{"smiles": "CCSc1ncc(Cl)c(C(=O)Nc2c(C(=O)c3ccccc3)oc3ccccc23)n1", "activity change, negative = inhibition": "-6.04%"}
{"smiles": "CC(=O)Nc1c(C)nn(-c2ccccc2)c1N1CCC(C(=O)Nc2cc(Cl)ccc2C)CC1", "activity change, negative = inhibition": "-18.9%"}
{"smiles": "OCCNCc1cccc(OCc2ccccc2Cl)c1", "activity change, negative = inhibition": "0.511%"}
{"smiles": "CC(=O)NCC(=O)N1CCC(n2nccc2NC(=O)CCCc2ccccc2)CC1", "activity change, negative = inhibition": "-10.3%"}
{"smiles": "CCc1ccc(NC(=O)c2cc(S(=O)(=O)NC3CCCCCC3)ccc2F)cc1", "activity change, negative = inhibition": "1.8%"}
{"smiles": "Oc1ccc(Cl)cc1C1C=C(c2ccc3c(c2)OCO3)NC(c2ccc(F)c(Br)c2)N1", "note": "(configuration not stated)", "activity change, negative = inhibition": "-22.1%"}
{"smiles": "O=C(O)C1CCCN1S(=O)(=O)c1ccc2c(c1)CCC2", "note": "(configuration not stated)", "activity change, negative = inhibition": "-38.4% (active)"}
{"smiles": "CC(C)c1ccc(NC(=O)c2cc(S(=O)(=O)N3CCc4ccccc4C3)ccc2F)cc1", "activity change, negative = inhibition": "3.76%"}
{"smiles": "O=C(NCc1ccccc1CN1CCCC1)c1cccc(S(=O)(=O)Nc2ccc(F)cc2)c1", "activity change, negative = inhibition": "2.42%"}
{"smiles": "COC(=O)c1cc(S(=O)(=O)N2CCN(c3cc(Cl)ccc3C)CC2)c[nH]1", "activity change, negative = inhibition": "5.54%"}
{"smiles": "Cc1ccc(C(=O)N/C(=C\\c2cn(C)c3ccccc23)C(=O)N2CCN(C)CC2)cc1", "activity change, negative = inhibition": "10.2%"}
{"smiles": "O=c1c2ccccc2[nH]c(=S)n1CCN1CCC(=C(c2ccc(F)cc2)c2ccc(F)cc2)CC1", "activity change, negative = inhibition": "-22.1%"}
{"smiles": "Cc1cccc(NC(=O)Cn2c(=O)n(CCC(C)C)c(=O)c3cccnc32)c1", "activity change, negative = inhibition": "38.2%"}
{"smiles": "CC(Nc1nc(N2CCN(CCO)CC2)nc2ccccc12)c1ccccc1", "note": "(configuration not stated)", "activity change, negative = inhibition": "2.98%"}
{"smiles": "C#CCOCCOCCOCCNc1nc(N2CCN(C(=O)[C@H](C(C)C)n3cc(CCO)nn3)CC2)nc(N2CCN(C(=O)[C@H](C(C)C)n3cc(CCO)nn3)CC2)n1", "activity change, negative = inhibition": "7.62%"}
{"smiles": "O=C(Nc1ncccc1O)c1ccc(C(=O)c2ccccc2)cc1", "activity change, negative = inhibition": "-8.68%"}
{"smiles": "CCCNC(=O)c1ccc(N2CCC3(CC2)CC(c2ccc(Cl)cc2)=NO3)c([N+](=O)[O-])c1", "activity change, negative = inhibition": "-31.3% (active)"}
{"smiles": "CCOC(=O)c1c(S(=O)(=O)NCC(=O)Nc2ccc(Cl)c(C(F)(F)F)c2)c(C)n(C)c1C", "activity change, negative = inhibition": "-17.1%"}
{"smiles": "CC(C)Sc1ncnc2c1cnn2-c1ccccc1", "activity change, negative = inhibition": "11.9%"}
{"smiles": "COc1ccccc1CCNS(=O)(=O)c1cc2c3c(c1)C(C)C(=O)N3CCC2", "note": "(configuration not stated)", "activity change, negative = inhibition": "-6.83%"}
{"smiles": "O=C(CN1CCc2cc3c(cc2C1)OCCCO3)Nc1ccccc1", "activity change, negative = inhibition": "-19.4%"}
{"smiles": "CCS(=O)(=O)N1CCc2cc(C(=O)NCc3ccc(C)cc3)ccc21", "activity change, negative = inhibition": "-4.2%"}
{"smiles": "CC(=O)c1c(C)n(-c2ccc(N(C)C)cc2)c2ccc(OCC(N)=O)cc12", "activity change, negative = inhibition": "4.08%"}
{"smiles": "CCCCNC(=O)c1onc(CSc2cccc(OC)c2)c1C(=O)O", "activity change, negative = inhibition": "-73.2% (active)"}
{"smiles": "CCc1ccc2ncc3c(-c4ccc(C)cc4)nn(CC(=O)NCc4ccccc4)c3c2c1", "activity change, negative = inhibition": "-13.5%"}
{"smiles": "CC(=O)Nc1ccc(S(=O)(=O)N2CCCC2C(=O)O)cc1", "note": "(configuration not stated)", "activity change, negative = inhibition": "2.28%"}
{"smiles": "CCS(=O)(=O)N1CCc2cc(C(=O)NCc3ccc(OC)cc3)ccc21", "activity change, negative = inhibition": "1.59%"}
{"smiles": "CC(=O)c1sc(N/N=C\\c2ccc(C)cc2)nc1C", "activity change, negative = inhibition": "-54.7% (active)"}
{"smiles": "Cc1oc2cc(Br)c(O)c(Br)c2c1C(=O)c1ccccc1", "activity change, negative = inhibition": "-4.24%"}
{"smiles": "CCOc1ccc(NC(=O)c2cnn(-c3ccccc3)c2-n2cccc2)cc1", "activity change, negative = inhibition": "-0.471%"}
{"smiles": "CNc1ccc(NC(C)=O)cc1[N+](=O)[O-]", "activity change, negative = inhibition": "-1.26%"}
{"smiles": "CC(NC(=O)CCc1cn(Cc2ccccc2Cl)c2ccccc12)c1ccccc1", "note": "(configuration not stated)", "activity change, negative = inhibition": "-6.68%"}
{"smiles": "Cc1ccc2oc(=O)c3cnn(CC(=O)N4CCN(c5cccc(Cl)c5)CC4)c3c2c1", "activity change, negative = inhibition": "4.75%"}
{"smiles": "Cc1ccc(C)c(Cn2c(CCCNC(=O)C3CCCCC3)nc3ccccc32)c1", "activity change, negative = inhibition": "-4.99%"}
{"smiles": "CC(C)Cn1c(=O)c2ccccc2n2c(CCC(=O)N3CCN(c4cccc(Cl)c4)CC3)nnc12", "activity change, negative = inhibition": "-9.12%"}
{"smiles": "Cc1ccc(SCC(=O)Nc2ccc3oc(-c4ccccc4F)nc3c2)cc1", "activity change, negative = inhibition": "-5.46%"}
{"smiles": "Cc1nnc(N2CCC(C(=O)Nc3ccc(F)cc3)CC2)c2nn(-c3ccc(Cl)cc3)c(C)c12", "activity change, negative = inhibition": "-3.69%"}
{"smiles": "Cc1ccc(NC(=O)c2ccc3[nH]c(C)cc(=O)c3c2)c(C)c1", "activity change, negative = inhibition": "-2.41%"}
{"smiles": "CC1CCCN(Cc2c(O)ccc3c(=O)c(Oc4ccc(C(C)(C)C)cc4)c(C(F)(F)F)oc23)C1", "note": "(configuration not stated)", "activity change, negative = inhibition": "11.8%"}
{"smiles": "COc1ccc(F)cc1S(=O)(=O)NCC(c1ccc2c(c1)OCO2)N1CCN(C)CC1", "note": "(configuration not stated)", "activity change, negative = inhibition": "-2.95%"}
{"smiles": "N/C(=N\\S(=O)(=O)c1ccc(Cl)cc1)N1CCOCC1", "activity change, negative = inhibition": "-7.63%"}
{"smiles": "Cc1nn(CC(=O)O)c(=O)c2cc3cc(F)ccc3n12", "activity change, negative = inhibition": "16.8%"}
{"smiles": "Cc1ccc2oc(C(=O)Nc3ccc(S(=O)(=O)N4CCCCCC4)cc3)cc(=O)c2c1", "activity change, negative = inhibition": "-13.8%"}
{"smiles": "COc1ccc(NC(=O)Cn2c(-c3ccc(OC)cc3)cn(-c3ccc(C)cc3)c2=O)cc1", "activity change, negative = inhibition": "3.29%"}
{"smiles": "COc1ccccc1N1CCN(CCCNC(=O)c2cnn(-c3ccccc3Cl)c2C2CCN(C(=O)OC(C)(C)C)CC2)CC1", "activity change, negative = inhibition": "-8.92%"}
{"smiles": "Cc1ccc(-n2c(C)cc(/C=N/Nc3ccc([N+](=O)[O-])cn3)c2C)c(C)c1", "activity change, negative = inhibition": "-44.1% (active)"}
{"smiles": "Cc1cccc(NC(=S)NCCc2ccc(Cl)cc2)c1C", "activity change, negative = inhibition": "-8.27%"}
{"smiles": "CCOC(=O)c1ccc(NC(=O)CCn2cnnn2)cc1", "activity change, negative = inhibition": "14.2%"}
{"smiles": "Cc1ccccc1NC(=O)c1cc2c([nH]c1=O)CC(C)(C)CC2=O", "activity change, negative = inhibition": "-6.86%"}
{"smiles": "COc1c(Cl)cc(C(=O)N(Cc2ccccc2F)C2CCS(=O)(=O)C2)cc1Cl", "note": "(configuration not stated)", "activity change, negative = inhibition": "-0.91%"}
{"smiles": "COc1ccc(Cn2ccn(Cc3cccc(OC)c3)c(=O)c2=O)cc1", "activity change, negative = inhibition": "-44.5% (active)"}
{"smiles": "Cc1ccc(C(=O)OCC(=O)NCc2cc(C)c(O)c(C)c2)cc1S(=O)(=O)N1CCCCC1", "activity change, negative = inhibition": "-93.9% (active)"}
{"smiles": "COc1cccc(CN(C)CC(=O)NCc2ccccc2Cl)c1OC", "activity change, negative = inhibition": "-23.2%"}
{"smiles": "CCOc1ccc(N(CC)C(=O)C2CCN(S(=O)(=O)c3cccc4nonc34)CC2)cc1", "activity change, negative = inhibition": "-22%"}
{"smiles": "CC(=O)N/N=C(\\C)c1ccc(Br)cc1Br", "activity change, negative = inhibition": "25.3%"}
{"smiles": "CCCCN1C(=O)C(C)=C(C)C1OCCc1ccc(OC)c(OC)c1", "note": "(configuration not stated)", "activity change, negative = inhibition": "2.6%"}
{"smiles": "Cc1cccc(C(=O)Nc2ccc(-c3nc4ccccc4s3)c(C)c2)c1", "activity change, negative = inhibition": "-25.8%"}
{"smiles": "CCOc1ccc(-c2noc(CCC(=O)NC3CCCC3)n2)cc1OC", "activity change, negative = inhibition": "5.22%"}
{"smiles": "Oc1c(Cl)cc(Cl)c(Cl)c1Cc1c(O)c(Cl)cc(Cl)c1Cl", "activity change, negative = inhibition": "-41.7% (active)"}
{"smiles": "Cc1nc2c(-c3ccc(F)cc3)c(C)nn2c(C)c1CCC(=O)NCc1ccco1", "activity change, negative = inhibition": "-61.2% (active)"}
{"smiles": "Cc1cc(Nc2ccccc2)n(C(=O)c2ccc(N)cc2)n1", "activity change, negative = inhibition": "-35.8% (active)"}
{"smiles": "CN1CCN(C(=O)c2ccc(NS(=O)(=O)c3ccccc3)cc2)CC1", "activity change, negative = inhibition": "-3.19%"}
{"smiles": "COc1ccc(S(=O)(=O)N2CCCCC2)cc1Br", "activity change, negative = inhibition": "-47.9% (active)"}
{"smiles": "N/C(Cc1ccc([N+](=O)[O-])cc1)=N\\OC(=O)C1CCCCC1", "activity change, negative = inhibition": "-11.7%"}
{"smiles": "O=C(c1ccccc1)c1ccc(C(=O)N2CCN(c3ccccc3)CC2)cc1", "activity change, negative = inhibition": "-32.4% (active)"}
